# Screen size: about 5,500 compounds; about 2,000 (36%) were called active. About 18% were inconclusive and are not listed. The list shows a part of the results. A number with no mark means an inactive call. No stated cut-off is given here; in the data, active means normalized growth mostly below about 0.91 (no sharp cut-off); inconclusive means no clear call, values can overlap the other calls; inactive means mostly above about 0.92.
# Test: chemical genetic growth profiling, strain panel (AID 1159580);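 further: tested at 20 µM; growth read once vehicle control cultures reached saturation at 30 °C; 1 = growth at the plate median or of vehicle wells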
# Conditions: growth OD
smiles,measurement,setting,value
CCOP(=S)(OCC)SCSP(=S)(OCC)OCC,normalized growth,"S. cerevisiae deletion strains, locus YAL013W, strain DEP1, stronger effect = lower value",0.993
same,normalized growth,"S. cerevisiae deletion strains, locus YBR021W, strain FUR4, stronger effect = lower value",1
same,normalized growth,"S. cerevisiae deletion strains, locus YBR229C, strain ROT2, stronger effect = lower value",0.961
same,normalized growth,"S. cerevisiae deletion strains, locus YCL029C, strain bik1, stronger effect = lower value",0.978
same,normalized growth,"S. cerevisiae deletion strains, locus YDL035C, strain GPR1, stronger effect = lower value",0.956
same,normalized growth,"S. cerevisiae deletion strains, locus YDL074C, strain BRE1, stronger effect = lower value",0.89
same,normalized growth,"S. cerevisiae deletion strains, locus YDL101C, strain DUN1, stronger effect = lower value",0.97
same,normalized growth,"S. cerevisiae deletion strains, locus YDL134C, strain PPH21, stronger effect = lower value",0.986
same,normalized growth,"S. cerevisiae deletion strains, locus YDL185W, strain tfp1, stronger effect = lower value",0.957
same,normalized growth,"S. cerevisiae deletion strains, locus YDL192W, strain arf1, stronger effect = lower value",0.979
same,normalized growth,"S. cerevisiae deletion strains, locus YDR101C, strain arx1, stronger effect = lower value",0.989
same,normalized growth,"S. cerevisiae deletion strains, locus YDR150W, strain NUM1, stronger effect = lower value",0.984
same,normalized growth,"S. cerevisiae deletion strains, locus YDR162C, strain NBP2, stronger effect = lower value",0.806 (active)
same,normalized growth,"S. cerevisiae deletion strains, locus YDR318W, strain mcm21, stronger effect = lower value",0.981
same,normalized growth,"S. cerevisiae deletion strains, locus YDR388W, stronger effect = lower value",0.994
same,normalized growth,"S. cerevisiae deletion strains, locus YDR502C, strain sam2, stronger effect = lower value",0.99
same,normalized growth,"S. cerevisiae deletion strains, locus YEL061C, strain CIN8, stronger effect = lower value",0.995
same,normalized growth,"S. cerevisiae deletion strains, locus YER110C, stronger effect = lower value",0.987
same,normalized growth,"S. cerevisiae deletion strains, locus YER155C, strain BEM2, stronger effect = lower value",1.01
same,normalized growth,"S. cerevisiae deletion strains, locus YER167W, strain BCK2, stronger effect = lower value",0.972
same,normalized growth,"S. cerevisiae deletion strains, locus YGL078C, strain dbp3, stronger effect = lower value",0.984
same,normalized growth,"S. cerevisiae deletion strains, locus YGL086W, strain mad1, stronger effect = lower value",1
same,normalized growth,"S. cerevisiae deletion strains, locus YGL248W, strain PDE1, stronger effect = lower value",0.946
same,normalized growth,"S. cerevisiae deletion strains, locus YGR078C, strain PAC10, stronger effect = lower value",0.969
same,normalized growth,"S. cerevisiae deletion strains, locus YGR135W, strain pre9, stronger effect = lower value",0.981
same,normalized growth,"S. cerevisiae deletion strains, locus YGR229C, strain SMI1, stronger effect = lower value",0.908
same,normalized growth,"S. cerevisiae deletion strains, locus YGR252W, strain gcn5, stronger effect = lower value",0.954
same,normalized growth,"S. cerevisiae deletion strains, locus YHR030C, strain SLT2, stronger effect = lower value",1.01
same,normalized growth,"S. cerevisiae deletion strains, locus YHR079C, strain IRE1 (second series), stronger effect = lower value",0.989
same,normalized growth,"S. cerevisiae deletion strains, locus YHR094C, strain hxt1, stronger effect = lower value",0.999
same,normalized growth,"S. cerevisiae deletion strains, locus YHR129C, strain ARP1, stronger effect = lower value",0.969
same,normalized growth,"S. cerevisiae deletion strains, locus YHR200W, strain rpn10, stronger effect = lower value",0.995
same,normalized growth,"S. cerevisiae deletion strains, locus YIL066C, strain RNR3, stronger effect = lower value",0.94
same,normalized growth,"S. cerevisiae deletion strains, locus YIL073C, strain SPO22, stronger effect = lower value",0.907
same,normalized growth,"S. cerevisiae deletion strains, locus YIL125W, strain kgd1, stronger effect = lower value",0.981
same,normalized growth,"S. cerevisiae deletion strains, locus YIR030C, strain dcg1, stronger effect = lower value",0.984
same,normalized growth,"S. cerevisiae deletion strains, locus YJL095W, strain BCK1, stronger effect = lower value",0.964
same,normalized growth,"S. cerevisiae deletion strains, locus YJL134W, strain LCB3, stronger effect = lower value",0.988
same,normalized growth,"S. cerevisiae deletion strains, locus YJL168C, strain set2, stronger effect = lower value",0.984
same,normalized growth,"S. cerevisiae deletion strains, locus YJL187C, strain SWE1 (second series), stronger effect = lower value",0.984
same,normalized growth,"S. cerevisiae deletion strains, locus YJR043C, strain POL32, stronger effect = lower value",0.984
same,normalized growth,"S. cerevisiae deletion strains, locus YJR075W, strain HOC1, stronger effect = lower value",0.928
same,normalized growth,"S. cerevisiae deletion strains, locus YKL009W, strain mrt4, stronger effect = lower value",0.946
same,normalized growth,"S. cerevisiae deletion strains, locus YKL068W, stronger effect = lower value",0.993
same,normalized growth,"S. cerevisiae deletion strains, locus YKL085W, strain MDH1 (second series), stronger effect = lower value",0.984
same,normalized growth,"S. cerevisiae deletion strains, locus YKL085W, strain MDH1, stronger effect = lower value",0.984
same,normalized growth,"S. cerevisiae deletion strains, locus YKL190W, strain CNB1, stronger effect = lower value",1
same,normalized growth,"S. cerevisiae deletion strains, locus YKR001C, strain vps1, stronger effect = lower value",0.978
same,normalized growth,"S. cerevisiae deletion strains, locus YLR039C, strain RIC1, stronger effect = lower value",0.868
same,normalized growth,"S. cerevisiae deletion strains, locus YLR058C, strain SHM2, stronger effect = lower value",0.982
same,normalized growth,"S. cerevisiae deletion strains, locus YLR102C, strain apc9, stronger effect = lower value",0.983
same,normalized growth,"S. cerevisiae deletion strains, locus YLR262C, strain YPT6, stronger effect = lower value",0.829
same,normalized growth,"S. cerevisiae deletion strains, locus YLR268W, strain sec22, stronger effect = lower value",0.981
same,normalized growth,"S. cerevisiae deletion strains, locus YLR330W, strain CHS5, stronger effect = lower value",0.992
same,normalized growth,"S. cerevisiae deletion strains, locus YLR342W, strain FKS1 (second series), stronger effect = lower value",0.996
same,normalized growth,"S. cerevisiae deletion strains, locus YLR371W, strain rom2, stronger effect = lower value",0.985
same,normalized growth,"S. cerevisiae deletion strains, locus YLR418C, strain cdc73, stronger effect = lower value",0.932
same,normalized growth,"S. cerevisiae deletion strains, locus YML016C, strain PPZ1, stronger effect = lower value",0.988
same,normalized growth,"S. cerevisiae deletion strains, locus YML032C, strain rad52, stronger effect = lower value",0.989
same,normalized growth,"S. cerevisiae deletion strains, locus YML124C, strain tub3, stronger effect = lower value",0.996
same,normalized growth,"S. cerevisiae deletion strains, locus YMR078C, strain ctf18, stronger effect = lower value",0.997
same,normalized growth,"S. cerevisiae deletion strains, locus YMR223W, strain ubp8, stronger effect = lower value",0.98
same,normalized growth,"S. cerevisiae deletion strains, locus YMR263W, strain SAP30, stronger effect = lower value",0.981
same,normalized growth,"S. cerevisiae deletion strains, locus YMR307W, strain GAS1, stronger effect = lower value",0.954
same,normalized growth,"S. cerevisiae deletion strains, locus YNL067W, strain RPL9B, stronger effect = lower value",0.971
same,normalized growth,"S. cerevisiae deletion strains, locus YNL128W, strain TEP1, stronger effect = lower value",0.918
same,normalized growth,"S. cerevisiae deletion strains, locus YNL153C, strain GIM3, stronger effect = lower value",0.987
same,normalized growth,"S. cerevisiae deletion strains, locus YNL233W, strain BNI4, stronger effect = lower value",0.982
same,normalized growth,"S. cerevisiae deletion strains, locus YNL250W, strain rad50, stronger effect = lower value",0.982
same,normalized growth,"S. cerevisiae deletion strains, locus YNL271C, strain bni1, stronger effect = lower value",0.991
same,normalized growth,"S. cerevisiae deletion strains, locus YNL298W, strain CLA4, stronger effect = lower value",0.979
same,normalized growth,"S. cerevisiae deletion strains, locus YNL307C, strain MCK1, stronger effect = lower value",0.987
same,normalized growth,"S. cerevisiae deletion strains, locus YNL322C, strain KRE1, stronger effect = lower value",0.981
same,normalized growth,"S. cerevisiae deletion strains, locus YNR052C, strain pop2, stronger effect = lower value",0.986
same,normalized growth,"S. cerevisiae deletion strains, locus YOL006C, strain TOP1, stronger effect = lower value",0.788
same,normalized growth,"S. cerevisiae deletion strains, locus YOL012C, strain htz1",1.08
same,normalized growth,"S. cerevisiae deletion strains, locus YOL147C, strain pex11, stronger effect = lower value",1.01
same,normalized growth,"S. cerevisiae deletion strains, locus YOR061W, strain CKA2, stronger effect = lower value",0.964
same,normalized growth,"S. cerevisiae deletion strains, locus YOR069W, strain VPS5, stronger effect = lower value",0.995
same,normalized growth,"S. cerevisiae deletion strains, locus YOR136W, strain idh2, stronger effect = lower value",0.988
same,normalized growth,"S. cerevisiae deletion strains, locus YOR144C, strain elg1, stronger effect = lower value",0.989
same,normalized growth,"S. cerevisiae deletion strains, locus YOR184W, strain ser1, stronger effect = lower value",0.968
same,normalized growth,"S. cerevisiae deletion strains, locus YOR316C, strain cot1, stronger effect = lower value",0.969
same,normalized growth,"S. cerevisiae deletion strains, locus YPL055C, strain LGE1, stronger effect = lower value",0.914
same,normalized growth,"S. cerevisiae deletion strains, locus YPL241C, strain CIN2, stronger effect = lower value",0.989
same,normalized growth,"S. cerevisiae deletion strains, locus YPR119W, strain clb2, stronger effect = lower value",0.993
same,normalized growth,"S. cerevisiae deletion strains, locus YPR141C, strain kar3, stronger effect = lower value",0.949
same,normalized growth,"S. cerevisiae deletion strains, locus YPR163C, strain tif3, stronger effect = lower value",0.994
same,normalized growth,"S. cerevisiae deletion strains, locus YPR167C, strain met16, stronger effect = lower value",0.979
same,normalized growth,"S. cerevisiae deletion strains, strain wtn01, stronger effect = lower value",0.981
same,normalized growth,"S. cerevisiae strains, strain wild type, stronger effect = lower value",0.982

# Reference: PubChem BioAssay AID1159580 (chemical genetic matrix, 2015)
